For assay [1], the system named is TRPC4 beta (transient receptor potential cation channel C4), mouse. The assay is described as follows: activators of mouse TRPC4 channel, confirmation, cell-based, Fluo4 calcium, HEK293 TRPC4beta/mu-opioid, duplicates, 10 µM (AID 2426;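 active = fluorescence ratio normalized to control raised more than 50% in primary screen plus both repeat runs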). Particulars: Fluo4 calcium fluorescence, at 10 µM; hits give high values.
Assay [2] deals with transient receptor potential cation channel C4 beta (TRPC4), mouse. Kind of assay: activators of mouse TRPC4 channel, confirmation, cell-based, second round, Fluo4, HEK293 TRPC4beta/mu-opioid, 1 µM (AID 2461;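 active = primary screen active and over 50% activation in each of two duplicate runs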). Particulars: Fluo4 calcium fluorescence, at 1 µM; hits give high values.
The test system of assay [3] is TRPC4 (transient receptor potential cation channel C4 beta), mouse. Kind of assay: positive allosteric modulators of mouse TRPC4, confirmation, cell-based, second round, Fluo-4, HEK293 TRPC4beta/mu-opioid, 1 µM (AID 2554;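 active = primary screen hit whose fluorescence ratio, in both repeats, exceeds the weak agonist control mean by 3 SD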). Particulars: DAMGO EC20, Fluo-4 calcium flux, at 1 µM; hits give high values. A general note: Calcium assays in cells follow changes in intracellular calcium, usually with a dye or a luminescent sensor.

For assay [4], the system named is TRPC4 beta (transient receptor potential cation channel C4), mouse. The assay is described as follows: positive allosteric modulators of mouse TRPC4, confirmation, cell-based, Fluo-4, HEK293 TRPC4beta/mu-opioid (AID 2555). Particulars: DAMGO EC20, Fluo-4 calcium flux, at 10 µM; hits give high values.
Assay [5] has as its target Short transient receptor potential channel 4 (Mus musculus) (UniProt Q9QUQ5). Kind of assay: inhibitors of mouse TRPC4 channel, confirmation, cell-based, Fluo4, HEK293 TRPC4beta/mu-opioid (AID 2636;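 active = calcium signal cut by more than 3 SD below the full-agonist control yet still positive, in both repeats and the earlier primary screen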). Particulars: DAMGO, Fluo4 calcium flux, at 10 µM; hits give high values.
Assay [6] shares this target. Kind of assay: inhibitors of mouse TRPC4 channel, confirmation, cell-based, second round, Fluo4, HEK293 TRPC4beta/mu-opioid, 1 µM (AID 2637;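 active = calcium signal ratio cut to more than 3 SD under the fully stimulated control mean yet still positive, in both repeats and the primary screen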;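 for inhibition: percent of integrated ratio relative to wells lacking test compound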). The note with it: Fluo4 calcium flux, DAMGO, at 1 µM; hits give high values.
The target is the same in assay [7]. The assay is described as follows: mouse TRPC4 channel activators, dose response, cell-based, HEK293 TRPC4/mu-opioid, Fluo-4 calcium (AID 434937;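 active = primary screen activator hit with a dose response curve and TRPC4 channel activation at any tested dose; inactive = no activation, no dose response, or not a primary hit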).
The target is the same in assay [8]. Kind of assay: TRPC4 positive allosteric modulators, dose response, cell-based, HEK293 TRPC4/mu-opioid, Fluo-4 calcium, EC20 DAMGO (AID 434941;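 active = earlier screen potentiator hit that boosts the TRPC4 ion channel at some dose, with a dose response; inactive = no potentiation, no dose response, or not a prior hit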;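 note: calcium entry triggered by an EC20 dose of DAMGO at the co-expressed mu-opioid receptor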).
Assay [9] deals with Short transient receptor potential channel 6 (Mus musculus) (UniProt Q61143). Kind of assay: inhibition of mouse TRPC6 channel, confirmation, selectivity assay for TRPC4 inhibitor project, cell-based, HEK293, membrane potential dye, duplicate (AID 434948;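 active = active in primary screen and both duplicates, each dropping signal beyond three positive-control SD with fluorescence still positive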). The note with it: HEK293 TRPC6, membrane potential dye fluorescence, at 10 µM, stimulated with maximal-effect acetylcholine; hits give high values.

Assay [10] shares this target. The assay is described as follows: activation of mouse TRPC6 channel, confirmation, selectivity assay for TRPC4 activator project, cell-based, HEK293, membrane potential dye, duplicate (AID 434950;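 active = membrane potential signal rise above negative control mean plus 3 SD in both duplicates, also active in the earlier TRPC4 screen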). The note with it: HEK293 TRPC6, membrane potential fluorescence, at 10 µM; hits give high values.
Assay [11] has the same target. Kind of assay: TRPC6 potentiation by TRPC4 potentiator hits, confirmation, selectivity assay for TRPC4 potentiator project, HEK293 cells, membrane potential dye, duplicate (AID 434952;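 active = compound raising the membrane signal above positive-control mean plus 3 SD in both repeats, and a primary screen hit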). Particulars: HEK293 TRPC6, membrane potential dye fluorescence, at 10 µM, maximal acetylcholine added after compound; hits give high values.
Assay [12] concerns the target Short transient receptor potential channel 4 (Mus musculus) (UniProt Q9QUQ5). The assay is described as follows: calcium flux activators in TRPC4/5HT1a cells, counter-screen for TRPC4 activator project, cell-based, second counter screen, HEK293 TRPC4/5HT1a, Fluo-4 (AID 434977;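 active = calcium signal rise above buffer-control mean plus 5 SD in both duplicates, and also a hit in the primary screen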). The note with it: Fluo-4 calcium flux, at 10 µM; hits give high values.
Assay [13] can be described thus: calcium flux inhibitors in TRPC4/5HT1a cells, confirmation, counter-screen for TRPC4 inhibitor project, cell-based, second counter screen, HEK293 TRPC4/5HT1a, Fluo-4 (AID 434978;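 active = primary screen active whose calcium signal fell more than 3 SD beyond the full-serotonin control mean in both duplicate plates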;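 for outcome: serotonin given first at submaximal then at maximal dose after compound preincubation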). The note with it: Fluo-4 calcium flux, at 10 µM, serotonin added to trigger calcium flux; hits give high values.
The subject of assay [14] is TRPC4 (mouse), co-expressed with 5HT1a in HEK293. The assay is described as follows: calcium flux potentiators in TRPC4/5HT1a cells, confirmation, counter-screen for TRPC4 potentiator project, cell-based, second counter screen, HEK293 TRPC4/5HT1a, Fluo-4 (AID 434979;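 active = signal rise over 3 SD above mean of control wells given weak agonist, in both repeats and first screen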). Particulars: Fluo-4 calcium flux, at 10 µM, serotonin added at its EC20 dose; hits give high values.
A short description of assay [15]: calcium flux activation in mu-opioid HEK293 cells, confirmation, counter-screen for TRPC4 activator project, cell-based, HEK293 mu-opioid receptor line (AID 449723;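 active = hit in primary screen, with calcium signal over 5 SD above buffer well mean in both duplicates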;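 note: counter screen cells carry the mu-opioid receptor alone and lack TRPC4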). Particulars: Fluo-4 calcium fluorescence, at 10 µM; hits give high values.
Assay [16] is described as follows: calcium flux enhancement in mu-opioid HEK293 cells, confirmation, counter-screen for TRPC4 allosteric potentiator project, cell-based, HEK293 mu-opioid receptor line (AID 449724;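 active = calcium signal rise more than 3 SD above the low-dose agonist control mean, in both duplicate plates and the primary screen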;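 note: HEK293 cells carrying mu-opioid receptor only with no TRPC4 channel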). The note with it: Fluo-4 calcium flux, at 10 µM, compound added before EC20 DAMGO stimulus; hits give high values.

SMILES strings stand for the structures. For part of these data: Results with a measured potency or affinity are listed apart. The source made the active and inactive calls.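 Rule for the calls, unless noted: active = primary screen hit whose calcium fluorescence ratio, in both repeats, exceeds the weak agonist control mean by 3 SD; inactive = the rest.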

Sequence of Short transient receptor potential channel 4 (Mus musculus) (Q9QUQ5 whole entry, looked up): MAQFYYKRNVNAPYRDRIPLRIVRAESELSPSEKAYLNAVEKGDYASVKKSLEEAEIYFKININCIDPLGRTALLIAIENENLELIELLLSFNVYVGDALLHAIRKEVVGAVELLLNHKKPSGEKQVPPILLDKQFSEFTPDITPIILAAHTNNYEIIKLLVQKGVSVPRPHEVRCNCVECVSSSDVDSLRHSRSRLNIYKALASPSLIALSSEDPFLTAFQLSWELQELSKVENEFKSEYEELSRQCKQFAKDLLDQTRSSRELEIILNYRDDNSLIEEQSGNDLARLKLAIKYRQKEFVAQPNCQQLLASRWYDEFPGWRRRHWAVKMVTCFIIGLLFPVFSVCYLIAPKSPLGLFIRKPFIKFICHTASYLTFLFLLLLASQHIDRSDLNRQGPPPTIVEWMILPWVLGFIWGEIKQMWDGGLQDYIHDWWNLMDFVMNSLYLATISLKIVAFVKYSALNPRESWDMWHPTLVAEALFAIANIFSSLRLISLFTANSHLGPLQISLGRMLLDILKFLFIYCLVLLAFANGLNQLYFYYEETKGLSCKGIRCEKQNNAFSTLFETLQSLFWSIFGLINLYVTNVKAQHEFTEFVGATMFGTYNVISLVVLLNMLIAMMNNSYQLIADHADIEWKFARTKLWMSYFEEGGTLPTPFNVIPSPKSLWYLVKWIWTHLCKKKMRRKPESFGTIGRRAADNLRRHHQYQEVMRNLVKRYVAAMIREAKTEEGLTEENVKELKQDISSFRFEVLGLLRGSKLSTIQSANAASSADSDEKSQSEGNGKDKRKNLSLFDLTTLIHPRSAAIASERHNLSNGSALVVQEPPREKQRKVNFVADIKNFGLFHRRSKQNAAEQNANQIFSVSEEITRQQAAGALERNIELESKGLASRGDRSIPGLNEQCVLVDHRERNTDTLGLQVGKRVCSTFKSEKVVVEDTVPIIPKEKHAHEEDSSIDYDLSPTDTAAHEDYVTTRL
Sequence of Short transient receptor potential channel 6 (Mus musculus) (Q61143 whole entry, looked up): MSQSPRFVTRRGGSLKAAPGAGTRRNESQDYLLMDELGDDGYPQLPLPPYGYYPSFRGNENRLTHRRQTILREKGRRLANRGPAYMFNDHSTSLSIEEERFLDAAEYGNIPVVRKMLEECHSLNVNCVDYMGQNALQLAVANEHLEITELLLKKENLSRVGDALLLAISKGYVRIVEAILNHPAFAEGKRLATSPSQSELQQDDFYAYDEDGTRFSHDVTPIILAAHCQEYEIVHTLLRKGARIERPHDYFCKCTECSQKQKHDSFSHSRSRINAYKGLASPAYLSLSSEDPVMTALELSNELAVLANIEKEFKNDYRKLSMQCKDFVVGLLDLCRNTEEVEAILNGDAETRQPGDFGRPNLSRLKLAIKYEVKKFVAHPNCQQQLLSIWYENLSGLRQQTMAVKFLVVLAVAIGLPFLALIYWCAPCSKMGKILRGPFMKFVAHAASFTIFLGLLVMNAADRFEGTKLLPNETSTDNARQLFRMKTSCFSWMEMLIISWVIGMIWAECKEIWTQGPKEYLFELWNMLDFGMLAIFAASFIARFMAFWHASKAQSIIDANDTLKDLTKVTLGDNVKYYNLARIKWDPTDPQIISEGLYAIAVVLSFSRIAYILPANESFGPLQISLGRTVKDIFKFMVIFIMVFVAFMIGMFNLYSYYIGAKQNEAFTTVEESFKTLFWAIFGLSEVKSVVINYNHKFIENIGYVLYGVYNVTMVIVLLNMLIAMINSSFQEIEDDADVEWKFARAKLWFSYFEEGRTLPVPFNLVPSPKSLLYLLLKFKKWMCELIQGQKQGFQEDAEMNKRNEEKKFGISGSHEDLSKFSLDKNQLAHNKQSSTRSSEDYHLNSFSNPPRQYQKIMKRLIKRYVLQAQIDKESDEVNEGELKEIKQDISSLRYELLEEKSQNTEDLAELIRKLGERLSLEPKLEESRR

Regarding `CCOc1ccc(Br)cc1/C=N/O`, the result in [1], in assay [2], in assay [3], in assay [4], in assay [6] and in assay [7] was inactive. For the same compound, the outcome in assay [8], in assay [10], in assay [11], in assay [12], in assay [14] and in assay [15] was inactive. Further, the result in [16] was inactive. Also, the inhibition in [5] is 90% (active); in assay [9] it was 27.5% (active); in [13], 29.2% (active).

On to `O=C(COc1ccc(F)cc1)c1c(O)cc(O)cc1O`, for which the outcome in assay [1], in assay [2], in assay [3], in assay [4], in [6] and in assay [7] was inactive. The result in assay [8], in assay [9], in assay [10], in assay [11], in [12] and in assay [14] was inactive. The outcome in assay [15] and in [16] was inactive. Moreover, the inhibition was 84% (active) in [5] and 36.3% (active) in assay [13].

As to `COC(=O)CSc1nnc2n(-c3ccc(OC)cc3)c(=O)c3c4c(sc3n12)CCCCC4`, the result in assay [1], in assay [2], in [3], in assay [4], in [6] and in assay [7] was inactive. Also, the result in assay [8], in [9], in [10], in assay [11], in [12] and in [14] was inactive. In addition, the result in assay [15] and in assay [16] was inactive. Besides, the inhibition was 95% (active) in assay [5] and 23% (active) in [13].

As to `Cc1nc(N2CCN(c3ccccn3)CC2)c2c(C)c(C(=O)N3CCN(c4ccc(F)cc4)CC3)sc2n1`, the result in [1], in assay [2], in [3], in assay [4], in assay [7] and in assay [8] was inactive. Moreover, the result in assay [9], in [10], in assay [11], in assay [12], in [13] and in [14] was inactive. The result in [15] and in assay [16] was inactive. Moreover, the inhibition is 99% (active) in [5] and 48% (active) in assay [6].

In the case of `Brc1cc2c(cc1COc1ccc(-c3nn[nH]n3)cc1)OCO2`, the result in assay [1], in assay [2], in [3], in assay [4], in assay [6] and in [7] was inactive. Moreover, the result in assay [8], in [9], in assay [10], in assay [11], in assay [12] and in [14] was inactive. In addition, the result in [15] and in assay [16] was inactive. The values for the inhibition in [5] and in assay [13] were 89% (active) and 35.1% (active), respectively.

As for `CCC1C=C(c2ccccc2)C=CN=C1N(CC)CC` (stereo not given), the outcome in assay [1], in [2], in assay [3], in assay [4], in assay [6] and in assay [7] was inactive. For the same compound, the outcome in assay [8], in assay [9], in assay [10], in assay [11], in assay [12] and in assay [14] was inactive. Besides, the outcome in assay [15] and in assay [16] was inactive. Moreover, the inhibition in [5] was 93% (active); in assay [13] it was 26.5% (active).

Regarding `CN(Cc1ccccc1)C(=O)CSc1nnc(-c2ccco2)n1-c1ccccc1`, the result in assay [1], in [2], in assay [3], in assay [4], in assay [7] and in assay [8] was inactive. In addition, the result in assay [9], in assay [10], in assay [11], in [12], in assay [13] and in assay [14] was inactive. In addition, the outcome in [15] and in assay [16] was inactive. For the same compound, the results for the inhibition in [5] and in [6] were 71% (active) and 43% (active), respectively.

As to `COc1ccc(C2CC(c3ccccc3)Nc3nc(NC(=O)c4cccs4)nn32)cc1` (stereo not given), the result in assay [1], in [2], in assay [3], in [4], in assay [6] and in assay [7] was inactive. The outcome in assay [8], in assay [9], in assay [10], in assay [11], in [12] and in assay [13] was inactive. Also, the outcome in assay [14], in assay [15] and in assay [16] was inactive. Besides, the inhibition in [5] is 95% (active).

With `NC(=O)c1nsc(C(=O)N(Cc2ccccc2F)C(C(=O)NCC2CCCO2)c2ccc(F)cc2)c1N` (stereo not given), the outcome in assay [1], in assay [2], in assay [3], in assay [4], in assay [7] and in assay [8] was inactive. In addition, the compound was called inactive in assay [9], in assay [10], in assay [11], in [12], in [14] and in assay [15]. Besides, in assay [16], the outcome was inactive. Moreover, the results for the inhibition in assay [5], in assay [6] and in [13] were 93% (active), 50% (active) and 26.4% (active), respectively.

For the compound `Cc1cccc(CN2CCCC(C(=O)Nc3ccccc3Oc3cccnc3)C2)c1` (stereo not given), the result in [1], in assay [2], in assay [3], in assay [4], in assay [6] and in [7] was inactive. In addition, the outcome in assay [8], in assay [9], in [10], in assay [11], in assay [12] and in assay [14] was inactive. In addition, the outcome in assay [15] and in assay [16] was inactive. Also, the values for the inhibition in assay [5] and in assay [13] were 92% (active) and 35.8% (active), respectively.

`CCOc1ccc(Cl)cc1/C=N/O`: the outcome in assay [1], in assay [2], in assay [3], in [4], in [6] and in assay [7] was inactive. For the same compound, the outcome in [8], in [10], in assay [11], in assay [12], in assay [14] and in assay [15] was inactive. The outcome in assay [16] was inactive. For the same compound, the inhibition in [5] is 86% (active); in assay [9], 2% (active); in assay [13], 39.8% (active).

With `c1ccn2cc(C34CC5CC(CC(C5)C3)C4)nc2c1`, the result in assay [1], in [2], in assay [3], in assay [4], in assay [6] and in assay [7] was inactive. Besides, the result in assay [8], in [9], in assay [10], in [11], in assay [12] and in assay [14] was inactive. Also, the outcome in assay [15] and in assay [16] was inactive. Moreover, the inhibition in [5] was 69% (active); in [13] it was 41.3% (active).

Turning to `FC(F)Oc1ccccc1NC(=S)Nc1cccc(Cl)c1Cl`, the outcome in [1], in assay [2], in [3], in [4], in [7] and in [8] was inactive. For the same compound, the compound was classed as inactive in [9], in assay [10], in [11], in assay [12], in assay [13] and in assay [14]. Besides, the result in assay [15] and in assay [16] was inactive. Also, the inhibition is 77% (active) in assay [5] and 45% (active) in assay [6].

In the case of `CC(=O)c1ccc2c(c1)N(C)c1ccccc1S2`, the result in assay [1], in assay [2], in assay [3], in [4], in [6] and in assay [7] was inactive. The outcome in [8], in [9], in assay [10], in assay [11], in assay [12] and in assay [14] was inactive. Moreover, the result in [15] and in assay [16] was inactive. Also, the inhibition in assay [5] was 84% (active); in [13] it was 36.8% (active).

Take `CC(C)NC(=S)N1CCN(C/C=C/c2ccccc2)CC1`: the outcome in assay [1], in [2], in [3], in assay [4], in assay [6] and in assay [7] was inactive. The result in [8], in [9], in assay [10], in assay [11], in assay [12] and in assay [13] was inactive. The outcome in [14], in assay [15] and in [16] was inactive. Besides, the inhibition in assay [5] is 71% (active).

The term inhibition denotes the share of the control response that was lost under treatment.

These data come from PubChem BioAssay.
